B1: d4r4_design_ppi_490_dldesign_0_cycle1_af2pred (protein)
chain: AEVEKEAKKAATEAREAVAELRGLAQEAKLKGVEEAKKVAEEAIKEASALLKEAAKEKDPEKALKLAKEAYKVAKEAIKKAKKLLE
B2: d4r4_design_ppi_394_dldesign_0_cycle1_af2pred (protein)
chain: MEIQKENDAEAGLERAKHAKEVAKKALENKPKLSLEEVAEILKKAAERAEKAAKTEEGKKLAKELKEEAKKVEAELKKAQ
B3: d4r5_design_ppi_20_dldesign_0_cycle1_af2pred (protein)
chain: MNLEELKKKVKEYTKELGKKAGVSEEEIKELAELAAEAASLSSDTTKEVLEDYAKESSEKVAKVAKETAEYAIEIKKKAR
B4: d4r4_design_ppi_349_dldesign_0_cycle1_af2pred (protein)
chain: SEAAKYKAQYEATKKQLKETSAKLKEEKKNLSAETYKEYANKLQEARQKSTYYKAKGDYKNALAAMQEALDIAQQALAEAQKAK
B5: d4r4_design_ppi_253_dldesign_0_cycle0_af2pred (protein)
chain: MEELREEARRRMREARERAGEAAATSPEAAREAAEEVRRIAEELRKRVDWQTGARAEAQAEQIVEALERAAKAMEA
B6: d4r4_design_ppi_303_dldesign_0_cycle0_af2pred (protein)
chain: MAERAAIMEEARENAIKAYEYAVKLKKIDPELGKEYMKKIDKLMKEAVEAAKDAEKAKKKAEEIKKLAEEIEKIAKEK
B7: d4r4_design_ppi_299_dldesign_0_cycle0_af2pred (protein)
chain: KSELAKKAADETSKALSYIRAFAKYKPEKGKEIEDLLLDEEKMEEAAELAEKAAKEAETEEEKEIAKKAAEHIRKAKEYLEKLK
B8: d4r4_design_ppi_253_dldesign_0_cycle1_af2pred (protein)
chain: MEEKKEEARRIVREAREEARKAAAESPEAALKAAEKVKERRKELEEKVDFKTAESASARFEQIIEALKIAAKKLAA
B9: d4r4_design_ppi_396_dldesign_0_cycle0_af2pred (protein)
chain: AEAAAFAAAKAAAAKAFAEAYEAANALLASGKYKEEAEKGKKELKELAKKLKAAKTAEEAKKVAEEAKKLAEKLKKLLEEAE
B10: d4r5_design_ppi_34_dldesign_0_cycle1_af2pred (protein)
chain: EEEKLKAAEAAARNLKLAIEAAKTEGKEYGILYMESAVQAGEIVGLGEKVKETKEALEKNPEEGIKLAEELKKEFEAIV
B11: d4r4_design_ppi_257_dldesign_0_cycle1_af2pred (protein)
chain: AEAKAAREAEFKALVEKAEAAADAAMAKATTIEEKKAILDLFNEAARHAKRGAANPETAAADLAAAKAKLAEIEAKAKA
B12: d4r4_design_ppi_486_dldesign_0_cycle1_af2pred (protein)
chain: MEEVVKKAEEAAKKAVEAAREAAKKNAADPEKVKYLAELAQEALEARAVALAKPELAEEELKKIEEKRKKAEEILA
B13: d4r5_design_ppi_7_dldesign_0_cycle1_af2pred (protein)
chain: EESKELRIKAISLLSSAAFYAKTLGPEGKYFEKAAELALTDLEKAIEEAKKALKAAEKLDKELAKRVEKAIEYLKKALE
B14: d4r4_design_ppi_471_dldesign_0_cycle1_af2pred (protein)
chain: EEAKKVAEEAKKVGKEAAKAGLEKLAAEAFEASYKVKAAYDFYKKNPEKGKEILEEEVKEAKKVIEKAKKEIKKAKAKA
B15: d4r4_design_ppi_356_dldesign_0_cycle1_af2pred (protein)
chain: DLEEKAKEGLKKMEEEGKKNPELGKKVKELLEKGKEDGLKGVVEAAKLLTKEAGEEIKPYAAAIVHYERLKK
B16: d4r4_design_ppi_373_dldesign_0_cycle1_af2pred (protein)
chain: SEKEARIKEAVALMDKAAEEAAEKAKTTELANKAFRAATTAAKAAASGEDWPKGEAAVKELKKADPEAGKIIEEAAKQAAEIIA
B17: d4r4_design_ppi_269_dldesign_0_cycle1_af2pred (protein)
chain: DVEEAREKNLEIAKKAIEEARKVAKEAEKKPEYREKAKELRKEAEELEKLAEEGKKDPLMATLAGVQGRRLLEEARKLRKELEEE
B18: d4r4_design_ppi_491_dldesign_0_cycle1_af2pred (protein)
chain: SANKELADAIKEAAKEAQAAANAAKEAYADDPAKAKEFADKMEKKIDEAHNSDLETAKKIAEEAKKEKEKAKAALKKAKA
B19: d4r4_design_ppi_269_dldesign_0_cycle0_af2pred (protein)
chain: SVEEAKKKNLKIAEEAIKLAEEVAKELEKNEKYKEKAEEFKKKAKELKELKKKGEEDALDATLAGVYGKRLKKKAEEEKKKLEEE
B20: d4r4_design_ppi_481_dldesign_0_cycle1_af2pred (protein)
chain: MADEASAEIRLENAKDAAKIWIKKVEKIDPELAKEYAAKMKEAAKKPDKEGAKKAREIAKEVKKKAEELEKKAKEKEEEKKKEEEEK
B21: d4r4_design_ppi_411_dldesign_0_cycle1_af2pred (protein)
chain: SAAEVAALEKAARAAIAAALAAAKAALADPSTLAEQKKAAEAALAAAREAAAAARWKDYEVGEALRKELAAAEKEVKATIAEAQKKKE
B22: d4r5_design_ppi_34_dldesign_0_cycle0_af2pred (protein)
chain: EEEKKEAAKKAAELIERAIEAAKTEGKEYGIIYMEAAVEAAKKVGLGEKAKEALKALEKDEEEGIKLAKELREEFEKLI
B23: d4r5_design_ppi_25_dldesign_0_cycle1_af2pred (protein)
chain: EEKEAVKKAAKIIQEMREKGLELIHEAKIKGSKEIAEEGIKKAEELGKKALEAAEKASPEERKKVEEKVEKTLKRIKEEAEKVIKE
B24: d4r4_design_ppi_486_dldesign_0_cycle0_af2pred (protein)
chain: MEETIERAKEAAREALEAAREAAKKNAADPEKVKKLAELAQKAQEARAEALAKPEKAEEALKRIEEYLKEAKEILE
B25: d4r5_design_ppi_25_dldesign_0_cycle0_af2pred (protein)
chain: EKEEALKKAANIIQKMREEGTAGINEAKVSGSKEIAKEAIKKAEELAKKALEEASKATPEDYEKAKEKVKRILERLKKEAEKVIKE
B26: d4r4_design_ppi_240_dldesign_0_cycle0_af2pred (protein)
chain: MKEKQEKARAEARAEHVKEAIEKYYKEAAKGDKKEALKKTAEFAKEAAKKAKYPLTKEIALALAEEYAKKAA
B27: d4r5_design_ppi_19_dldesign_0_cycle0_af2pred (protein)
chain: MEEKLKEAAKKVQEAYQLAAENKEKREELRELAKKARESLKEAEKAYKEGKEEEAEKYLEKSFEYNKEAEELYKKTKKEKEEKEKK
B28: d4r4_design_ppi_265_dldesign_0_cycle1_af2pred (protein)
chain: SKEEEEAKKTKEEAEKRLKKALEEAKKLGEAEVDAVKQIVEAGKKAAAAAETPKEAAEALAKAAKTAESIIKTAKEAKKR
B29: d4r4_design_ppi_373_dldesign_0_cycle0_af2pred (protein)
chain: AARAAAQKEAVALMAEAAEKAAEKAKKTSVAAEAFRAATKAAQAAASGEKWPEGEAAVEKLKKLDPEAGKIIAEAAAKAKAIMA
B30: d4r4_design_ppi_338_dldesign_0_cycle1_af2pred (protein)
chain: SLNEEAKKEAEKLVEKAKKALKESPEAGEKAVKEMANKYHEYLELGVDKEVVERLRKEAKELKEEVKRKKKELEEEKLA
B31: d4r4_design_ppi_344_dldesign_0_cycle1_af2pred (protein)
chain: DPLTLAQEGLTEARYNAKDPEKALAILTATVAAGTAALAALAADPATAPLAAAGLATLARYGAKVGAEILANAKEKEA
B32: d4r4_design_ppi_251_dldesign_0_cycle1_af2pred (protein)
chain: DSDEKAKELLEEAEKYLEEGEKLMEEGKYEEAVLLYRRAQVAALSAELSATTEELKEKAKELLKKAEEKLKEAEEALKKAEEEKK
B33: d4r5_design_ppi_37_dldesign_0_cycle0_af2pred (protein)
chain: GGAVDQVVDNVAKAVGAEAGARIRAAYEEGPEKAIATLEELAARLAAEDPELGAKAAKAARVLRSIVEDEKR
B34: d4r4_design_ppi_349_dldesign_0_cycle0_af2pred (protein)
chain: SEKEKLLEKYKETLEELRKVRKELAKEKKNLDKETFTKIANELQDARNESAYYKQQGDYKKALEAAEKALEIAKEGLKKAKEAA
B35: d4r4_design_ppi_490_dldesign_0_cycle0_af2pred (protein)
chain: AKTEEEAKKAATEASEAVADLRGYEQEAKIKGNEEAAKVAKEAIKEAAKLAKEAAASKDPKEALKLAKEALKVAKKAIEEVKKLLE
B36: d4r4_design_ppi_439_dldesign_0_cycle1_af2pred (protein)
chain: AEEEERERRVREAAEWLVEAPVRLANEAALRAGELAGDSDLALEIQALNNYNREEGARAALASPAREVVAEATEEVRRRREAERAAA
B37: d4r4_design_ppi_410_dldesign_0_cycle0_af2pred (protein)
chain: AAAAAAAQKAEMDRTVAAAERQTAILEKRLKAAGLTALADKVKAALAALKAAAEAGDYEAAKKAAAALAKAAAEAREAVAEKEVKA
B38: d4r4_design_ppi_471_dldesign_0_cycle0_af2pred (protein)
chain: EEAEKVAKEAREVGKEAAEAGLKKTAAEAFAAANRVRAALAFKKANPEKGQPILEEEVKEAKEVIEKAKKEIAAKKAAA

Each binder was assayed against VTCN1, Q7Z7D3.
Sequence of VTCN1, Q7Z7D3 (Q7Z7D3 whole entry): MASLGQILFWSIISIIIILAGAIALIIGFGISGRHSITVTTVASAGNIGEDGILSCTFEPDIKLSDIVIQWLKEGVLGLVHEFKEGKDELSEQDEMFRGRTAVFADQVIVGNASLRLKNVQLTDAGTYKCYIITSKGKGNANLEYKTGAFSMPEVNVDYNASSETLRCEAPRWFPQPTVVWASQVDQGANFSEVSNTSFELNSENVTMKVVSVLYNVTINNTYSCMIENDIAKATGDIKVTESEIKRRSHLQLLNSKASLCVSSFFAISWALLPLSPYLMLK

Binding in a display sort, inactive:
B1 not found
B2 not found
B3 not found
B4 not found
B5 not found
B6 not found
B7 not found
B8 not found
B9 not found
B10 not found
B11 not found
B12 not found
B13 not found
B14 not found
B15 not found
B16 not found
B17 not found
B18 not found
B19 not found
B20 not found
B21 not found
B22 not found
B23 not found
B24 not found
B25 not found
B26 not found
B27 not found
B28 not found
B29 not found
B30 not found
B31 not found
B32 not found
B33 not found
B34 not found
B35 not found
B36 not found
B37 not found
B38 not found

Source: paper PMC13494018
